Drawing on PubChem BioAssay (NCI), this text covers growth for eight molecules.

Common to all, as to test: NCI-60 one-dose screen, 48 h (100 = growth as untreated, 0 = no growth, -100 = all killed)
Conditions in all cases: 10 µM unless noted

For assay [1], the system named is SK-MEL-2 melanoma.
Assay [2] deals with EKVX NSCLC.
The test system of assay [3] is SN12C renal.
Assay [4] concerns UO-31 renal.
The test system of assay [5] is TK-10 renal.
Assay [6] concerns ACHN renal.
Assay [7] relates to CAKI-1 renal.
Assay [8] concerns A498 renal.
Assay [9] deals with CCRF-CEM leukemia.
Assay [10] has as its system MOLT-4 leukemia.
Assay [11] relates to SR leukemia.
For assay [12], the system named is RPMI-8226 leukemia.
The subject of assay [13] is OVCAR-8 ovarian.
Assay [14] concerns OVCAR-5 ovarian.
Assay [15] concerns OVCAR-4 ovarian.
The test system of assay [16] is SK-OV-3 ovarian.
Assay [17] relates to IGROV1 ovarian.
Assay [18] deals with OVCAR-3 ovarian.
Assay [19] has as its system NCI/ADR-RES ovarian.
In assay [20] the test system is HS 578T breast.

About 83,000 compounds went through this panel and 20% of them were active in at least one assay; those are over-represented in the sample as a whole.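 For each line, cells grew in 96-well plates with the test compound present at a single concentration for 48 hours.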 Values without a mark were called inactive. Active and inactive are the calls of the source. Rule for the calls: active = growth percent below 10; inactive = the rest.

`Cn1cc(-c2cc(N)n3nc(-c4c[nH]c5ccccc45)cc3n2)c2cc(F)ccc21`: the growth in assay [1] was 51.6%; in assay [2], 60.2%; in assay [3] it was 47.1%; in assay [4], 59.7%; in assay [5] it was 50.6%; in assay [6] it was 31.7%. The growth in assay [7] was 77.5%; in assay [8], 99%; in assay [9], -0.0318% (active); in assay [10], 25.7%; in assay [11] it was 13.1%; in assay [12], 0.774% (active). The growth in assay [13] was -43.2% (active); in assay [14], 34.4%; in assay [15], 35.3%; in assay [16], 97.9%; in assay [17], 21.2%; in assay [18] it was 15.8%. Besides, the growth in assay [19] was 19.1%.
As to `Cc1ccc(C2CC(c3ccc(S(=O)(=O)NCCNc4nc(N(C)C)nc(N5CCOCC5)n4)cc3)=Nc3c(N)nc(N)nc3N2)cc1` (configuration not stated), the growth in assay [1] is 86.2%; in [2], 38.4%; in assay [3], 51.5%; in assay [4], 36.9%; in assay [5], 96.4%; in assay [6], 68.2%. In addition, the growth is 43.4% in assay [7]; 105% in assay [8]; 17.3% in assay [9]; 3.09% (active) in [10]; 1.45% (active) in assay [11]; 23.4% in assay [12]. The growth was 56.3% in [13]; 90% in [14]; 55.7% in assay [15]; 77.2% in assay [16]; 50.2% in assay [17]; 64.9% in assay [18]. Also, the growth in [19] is 89.3%.
Turning to `O=C(NC(=S)N1CCN(c2ncnc3c2cnn3-c2ccccc2)CC1)c1ccc(F)cc1`, the growth is 91.6% in assay [1]; 86.2% in assay [2]; 64.9% in [3]; 74.4% in [4]; 140% in assay [5]; 79.6% in [6]. Further, the growth was 84.8% in assay [7]; 124% in [8]; 63.2% in [9]; 45.2% in assay [10]; 8.59% (active) in assay [11]; 76.3% in assay [12]. In addition, the growth in assay [13] is 67.8%; in assay [14] it was 92.8%; in assay [15], 45.8%; in assay [16], 69.1%; in assay [18], 113%; in assay [20], 70.5%. Further, the growth in assay [19] was 71.8%.
As for `COc1ccc2[nH]c(O)c(N=NC(=O)c3ccc4nc(-c5ccc(Cl)cc5)[nH]c4c3)c2c1`, the growth in assay [1] is 109%; in assay [2], 90.1%; in assay [3] it was 70.7%; in assay [4], 95.6%; in assay [5], 111%; in assay [6], 104%. Moreover, the growth in assay [7] was 93.6%; in [8], 166%; in [9], 25.7%; in [10] it was 15.7%; in [11], 34.2%; in assay [12], 103%. Moreover, the growth is 48.4% in assay [13]; 72.1% in assay [14]; 48.9% in assay [15]; 90.8% in assay [16]; 71.8% in assay [18]; 37.7% in assay [20]. The growth in assay [19] is 116%.
Regarding `O=C(Nc1nc2ccc([N+](=O)[O-])cc2s1)Nc1ccccc1F`, the growth in assay [1] is 6.45% (active); in [2], 5.56% (active); in [3], 2.55% (active); in [4], 6.12% (active); in assay [5], 17.9%; in assay [6], 1.6% (active). Moreover, the growth in assay [7] was -8.16% (active); in assay [8], -18.3% (active); in assay [9] it was 15.5%; in assay [10], 15.7%; in assay [11], 15.1%; in [12], -19.2% (active). Moreover, the growth in assay [13] was 15.1%; in assay [14] it was 15.5%; in assay [15] it was 16.6%; in [16], -14.2% (active); in assay [18] it was 24.6%; in assay [20], 0.171% (active). Besides, in [19], the growth was 7.3% (active).
As to `Nc1cc(-c2c[nH]c3ccc(F)cc23)nc2cc(-c3c[nH]c4ccccc34)nn12`, the growth is -16.8% (active) in assay [1]; 7.95% (active) in [2]; 41.2% in assay [3]; 21.7% in assay [4]; 17.3% in [5]; 6.95% (active) in assay [6]. Further, the growth in assay [7] was 1.64% (active); in assay [8], 21.8%; in assay [9], -11.6% (active); in assay [10], -9.73% (active); in [11], 15.4%; in assay [12], -1.51% (active). The growth in assay [13] is 4.46% (active); in assay [15] it was 47.8%; in [16] it was 18.5%; in assay [17], 16.2%; in assay [18], 28.8%; in [20] it was 20.7%. The growth in assay [19] was 10.7%.
On to `O=C1Nc2ccccc2/C1=C/C(=O)c1cc2ccccc2oc1=O`, for which the growth is 99.5% in assay [1]; 89.6% in assay [2]; 99.3% in assay [3]; 45.8% in assay [4]; 102% in assay [5]; -47.6% (active) in assay [6]. Further, the growth in assay [7] is 75.5%; in [8], 223%; in [9], 54.7%; in [10] it was 41%; in assay [11], 56.8%; in assay [12] it was 95.9%. Moreover, the growth is 109% in assay [13]; 104% in assay [15]; 91.9% in [16]; 98.3% in [17]; 55.9% in assay [18]; 105% in assay [20]. In assay [19], the growth is 107%.
As for `Cc1cccc(-c2ccccc2Oc2ccc3nnc(Cl)n3n2)c1`, the growth in assay [1] is 105%; in [2], 98.2%; in assay [3], 101%; in assay [4] it was 90.6%; in assay [5] it was 103%; in assay [6] it was 105%. The growth in assay [7] was 92.2%; in [8], 117%; in assay [9], 103%; in assay [10], 103%; in assay [11] it was 86.9%; in assay [12], 107%. The growth in assay [13] is 104%; in assay [15], 104%; in [16], 124%; in assay [17], 103%; in assay [18], 112%; in [20] it was 102%. The growth in [19] was 102%.
